CRFR2-BP ag = agonists of human CRF-binding protein/CRF-R2 receptor complex | activation, % at 13.2 µM | 0.46% of 350,000 active | HEK293 CRF-R2/CRF-BP, calcium dye fluorescence (FLIPR); percent of saturating CRF peptide response | AID 588473;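 active = activation of at least 50%, plus an integration ratio under a set limit after plate pattern correction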;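 also: plate controls were neutral control wells without compound for no effect and CRF at EC100 for full effect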
SKN-1 inh = blocks SKN-1 activity in C. elegans. C. elegans VP596 Pgst-4::GFP/RFP ratio, acrylamide-induced, 24 h. inhibition, % at 21.8 µM. 0.49% of 360,000 active. AID 624304;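 active = interference check ratio from 0.5 to 1.5 plus GFP to RFP signal ratio inhibition reaching or exceeding a fixed threshold, cut at about 30% in these data, passing the limit was not always enough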
CRFR2-BP antag = blocks CRF-induced signaling of the CRF-BP/CRF-R2 complex. HEK293 CRF-R2/CRF-BP, CRF-induced calcium fluorescence. inhibition, % at 11.8 µM. 0.59% of 350,000 active;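 active = inhibition of the ligand-induced calcium signal above about 50% at the single tested concentration, limit read from the data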
TAG inh = inhibitors of triacylglycerol accumulation; H9c2 cells, Nile Red lipid (TAG) fluorescence; cells loaded with 200 µM oleic acid; inhibition, % at 12.5 µM; 0.66% of 230,000 active; AID 651582;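 active = pattern-corrected inhibition of lipid staining of at least 50% with the nuclear-stain viability signal not falling by more than 50%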;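 also: 0% = DMSO wells and 100% = triacsin C control wells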
hiPSC survival = enhancers of human iPSC single-cell survival. hiPSC single-cell survival, ATPlite luminescence; 100% = ROCK inhibitor wells, 0% = DMSO. survival enhancement, % at 20 µM. 0.044% of 360,000 active; in the data active = survival enhancement above about 18%;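 also: cells exposed to compounds for 16 hours before the ATP read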
Cardio protect = myocardial damage modulation in H9c2 cells | H9c2 cardiomyocytes, H2O2 injury protection, ATPLite, 2 h | protection from H2O2 cell death, % at 20 µM | AID 588492 | 0.63% of 360,000 active;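 active = compounds giving at least 50% protection of heart cells from peroxide-induced death in the single-dose screen, raw or plate-pattern-corrected value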;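 also: 0% = DMSO wells with peroxide and 100% = DMSO wells without peroxide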
Starred values were filed as active, the others as inactive. Hits are enriched below; roughly 2.5% of the tested compounds scored in any of these assays.

Results for CCC(CC)C(=O)N(CCc1ccc(OC)cc1)Cc1nc2ccccc2c(=O)[nH]1 ?
CRFR2-BP ag: -0.5; SKN-1 inh: 12.7; CRFR2-BP antag: -5.7; hiPSC survival: 0.4; Cardio protect: 56.0*

What do the screens show for `O=C(CCc1nc2ccccc2c(=O)[nH]1)NCCN1C(=O)S/C(=C\c2ccccc2Cl)C1=O`?
CRFR2-BP ag: -2.0; SKN-1 inh: -17.3; CRFR2-BP antag: -14.6; TAG inh: 5.4; hiPSC survival: -0.3; Cardio protect: 39.9

What do the screens show for `CCCCCCCCNC(=O)C(CCC(=O)OCc1ccccc1)NC(C)=O` (stereo not drawn)?
CRFR2-BP ag: 0.5; SKN-1 inh: 53.2*; CRFR2-BP antag: 18.2; hiPSC survival: 0.0; Cardio protect: -5.5

How did CCOC(=O)C1=C(C)N=c2s/c(=C\c3ccc(O)c([N+](=O)[O-])c3)c(=O)n2C1c1ccccc1OC (stereo not drawn) do in these assays?
CRFR2-BP ag: -1.5; SKN-1 inh: 8.8; CRFR2-BP antag: 30.0; TAG inh: 0.8; hiPSC survival: 0.1; Cardio protect: -11.0

How did CCC(c1nnnn1Cc1ccc2c(c1)OCO2)N1CCN(c2ccc(F)cc2)CC1 (stereo not drawn) do in these assays?
CRFR2-BP ag: 4.4; SKN-1 inh: 35.8*; CRFR2-BP antag: -10.6; TAG inh: -6.3; hiPSC survival: -1.8; Cardio protect: 5.3

How did COc1ccc(CCNC(=O)CC(=O)N/N=C\c2ccc(OCC(N)=O)cc2)cc1OC do in these assays?
CRFR2-BP ag: -1.9; SKN-1 inh: -10.2; CRFR2-BP antag: 6.6; TAG inh: 5.7; hiPSC survival: 4.8; Cardio protect: 14.2

How did CC(=O)NC(C)(c1ccccc1)c1nc(-c2cccc(C(F)(F)F)c2)cs1 (stereo not drawn) do in these assays?
SKN-1 inh: 17.2; TAG inh: -13.4; hiPSC survival: 0.7; Cardio protect: 3.5

Results for O=C(c1cc2nc(-c3ccc(F)cc3)cc(C(F)(F)F)n2n1)N1CCOCC1 ?
CRFR2-BP ag: -0.3; SKN-1 inh: -6.6; CRFR2-BP antag: 54.5*; TAG inh: -26.8; hiPSC survival: -0.4; Cardio protect: -10.0

Results for C=CCN1C(=O)C(CC(=O)NCC)SC1=Nc1ccccc1OC (stereo not drawn) ?
CRFR2-BP ag: -0.9; SKN-1 inh: -5.7; CRFR2-BP antag: -0.7; TAG inh: 1.5; hiPSC survival: -0.4; Cardio protect: -0.6

Results for Cc1ccc(C(=O)Oc2ccc(Cl)c3cccnc23)cc1[N+](=O)[O-] ?
CRFR2-BP ag: -1.9; SKN-1 inh: -1.4; CRFR2-BP antag: 21.8; TAG inh: -11.4; hiPSC survival: 4.5; Cardio protect: 52.9*

How did COc1ccc2c(c1)c(C(=O)N1CCN(C)CC1)c(C)n2-c1ccccc1 do in these assays?
CRFR2-BP ag: -1.1; SKN-1 inh: 3.6; CRFR2-BP antag: 0.1; TAG inh: 5.1; hiPSC survival: 1.2; Cardio protect: -0.4

Results for CN1/C(=C/C(=S)NC(=O)C2CCC2)C(C)(C)c2ccccc21 ?
CRFR2-BP ag: -0.5; SKN-1 inh: 41.2*; CRFR2-BP antag: 0.9; TAG inh: -22.6; hiPSC survival: 0.0; Cardio protect: -25.7

How did Cc1ccccc1NS(=O)(=O)c1ccc(C(=O)NCc2ccccc2CN2CCCC2)cc1 do in these assays?
CRFR2-BP ag: 3.3; SKN-1 inh: -10.9; CRFR2-BP antag: -22.6; TAG inh: 9.5; hiPSC survival: -2.3; Cardio protect: -2.7

What do the screens show for `COc1ccc2c(c1)[nH]c1c(=O)n(CCCn3ccnc3)cnc12`?
CRFR2-BP ag: 3.2; SKN-1 inh: 3.6; CRFR2-BP antag: 24.8; hiPSC survival: -1.9; Cardio protect: -14.9

How did Cc1ccc(OCn2c(=O)sc3ccccc32)cc1 do in these assays?
CRFR2-BP ag: -1.7; SKN-1 inh: 6.2; CRFR2-BP antag: 55.0*; hiPSC survival: -2.6; Cardio protect: 6.6

What do the screens show for `CCC(C)(C)n1nnnc1C(c1cccc(C#N)c1)N1CCN(c2cccc(C)c2C)CC1` (stereo not drawn)?
CRFR2-BP ag: -1.9; SKN-1 inh: 2.1; CRFR2-BP antag: 50.9*; hiPSC survival: 0.1; Cardio protect: -3.0

Results for CC(C)CNc1ncnc2c1ncn2[C@H]1CN(Cc2ccco2)C[C@@H](CO)O1 ?
SKN-1 inh: 1.8; TAG inh: 8.9; hiPSC survival: 1.5; Cardio protect: 3.2

How did NC(=O)CS(=O)(=O)c1nc2ccccc2n1Cc1ccccc1F do in these assays?
CRFR2-BP ag: 2.2; SKN-1 inh: -37.5; CRFR2-BP antag: 118.2*; TAG inh: 1.9; hiPSC survival: 4.0; Cardio protect: 0.2

How did COc1ccc(CNC(=O)CCc2nc3cc(S(=O)(=O)N(C)C)ccc3n2C)cc1OC do in these assays?
CRFR2-BP ag: -1.4; SKN-1 inh: -6.8; CRFR2-BP antag: 64.5*; TAG inh: -2.4; hiPSC survival: 0.0; Cardio protect: -1.3

What do the screens show for `CC(OC(=O)COc1ccccc1)C(=O)NC1CCCC1` (stereo not drawn)?
CRFR2-BP ag: -1.2; SKN-1 inh: 9.1; CRFR2-BP antag: 5.1; TAG inh: 15.2; hiPSC survival: -0.4; Cardio protect: 16.7

Results for O=C(O)C(Oc1ccc2ccccc2c1)c1ccccc1 (stereo not drawn) ?
CRFR2-BP ag: 0.5; SKN-1 inh: 39.5*; CRFR2-BP antag: 13.8; TAG inh: 16.2; hiPSC survival: -0.7; Cardio protect: -1.1

How did CN1C(=O)N(CC(=O)Nc2sccc2C(N)=O)C(=O)C12CCCCC2 do in these assays?
CRFR2-BP ag: -0.1; SKN-1 inh: 13.0; CRFR2-BP antag: 1.9; TAG inh: 1.2; hiPSC survival: 0.1; Cardio protect: 0.7

How did CNc1nc(-c2ccc3c(c2)CCN3C(=O)CC(C)(C)C)c(C)s1 do in these assays?
CRFR2-BP ag: -3.8; SKN-1 inh: 14.2; CRFR2-BP antag: -3.9; TAG inh: 15.8; hiPSC survival: 0.2; Cardio protect: -4.0

What do the screens show for `COc1ccc(/C=C/C(=O)c2nc3ccccc3n2CC(=O)c2ccc(OC)cc2)cc1`?
CRFR2-BP ag: -0.5; SKN-1 inh: 44.5*; CRFR2-BP antag: 8.6; TAG inh: 34.5; hiPSC survival: -1.9; Cardio protect: 23.5

How did CN(C)CCCN1C(=O)c2cccc3c([N+](=O)[O-])ccc(c23)C1=O do in these assays?
CRFR2-BP ag: 56.0*; SKN-1 inh: -12.0; CRFR2-BP antag: 80.9*; TAG inh: 20.7; hiPSC survival: 1.5; Cardio protect: -11.6

How did O=C(Nc1ccc(CN2CCOCC2)cc1)c1ccc(-c2cccc([N+](=O)[O-])c2)o1 do in these assays?
CRFR2-BP ag: -1.3; SKN-1 inh: 8.7; CRFR2-BP antag: 5.9; hiPSC survival: -0.4; Cardio protect: 61.5*

How did Cn1c(=O)c2cc3c(nc2n(C)c1=O)CC(c1ccccc1)CC3=O (stereo not drawn) do in these assays?
CRFR2-BP ag: -4.6; SKN-1 inh: 13.8; CRFR2-BP antag: 67.3*; TAG inh: 23.0; hiPSC survival: 0.1; Cardio protect: 7.6

Results for CC(=O)c1ccc2c(c1)CC(C)C(=O)N2C (stereo not drawn) ?
CRFR2-BP ag: 0.4; SKN-1 inh: 11.9; CRFR2-BP antag: -1.1; hiPSC survival: 0.0; Cardio protect: 6.1

What do the screens show for `CCCCOc1ccc(C(=O)NNC(=O)C2C3CCC(C3)C2C(=O)O)cc1` (stereo not drawn)?
CRFR2-BP ag: -1.2; SKN-1 inh: -2.7; CRFR2-BP antag: -8.2; TAG inh: -6.5; hiPSC survival: -0.5; Cardio protect: -0.9
